Among the data in PubChem BioAssay are activity values, retold here.

Molecules are shown by their SMILES.

This assay is described as follows: caspase-8 TRAIL sensitization, hit retest, confirmation, cell-based, NB7+caspase-8, with/without TRAIL, luminescence panel (AID 651596). The settings on record: NB7 neuroblastoma + caspase-8, without TRAIL, luminescence viability, without TRAIL, mean of runs, at 10 µM.
For the molecule `Cn1cc(S(=O)(=O)CC(=O)N2CCCc3ccccc32)c2ccccc21`, the activity was -0.4%. To `C(=N\Nc1nc2ccccc2[nH]1)/c1ccc2ncccc2c1` belongs 85.6%; to `Cc1ccc(CN2[C@@H](Cc3ccccc3)C(=O)CS2(=O)=O)cc1`, 60.2%.

On to `COc1ccc(CC(N)c2csc(NC(=O)Nc3ccc(C(C)C)cc3)n2)cc1` (centres undefined), for which the activity was 97.2%. In the case of `Clc1ccc(-c2nc(-c3cnccn3)no2)cc1` it was 39.1%; in that of `COc1cc(C2CC(c3cccs3)=NN2C(=O)CCl)ccc1OC(F)F` (centres undefined), 99.5%; in that of `CCc1ccc(C(=O)Cn2ncc(Cl)c(Cl)c2=O)cc1`, 99.4%. To `COc1ccccc1OCCNC(=O)c1ccc2c(c1)OCCO2` belongs 45.9%; to `CCOc1ccc2nc(-c3ccccc3)[nH]c2c1`, 76%; to `COc1ccc(C(=O)Nc2nnc(SCC(=O)NCc3ccco3)s2)c(OC)c1`, 61.2%.

In the case of `COc1ccc(OC)c(NC(=O)c2cc(-c3cc(Cl)ccc3O)n[nH]2)c1`, the activity was determined as 34.1%. In the case of `O=C(Nc1cc2ccccc2oc1=O)c1ccccc1` it was 52%; in that of `O=C(CCl)N(Cc1cccc([N+](=O)[O-])c1)c1cccc(Cl)c1`, 99.6%; in that of `CCOc1ccc(OCc2cccc(C(=O)N3CCOCC3)c2)cc1`, 55.5%. In the case of `CN(C(=O)c1ccco1)c1nc2c(s1)CCCC2` it was 60.5%; in that of `CCOC(=O)c1c(CSC(=N)N)n(-c2ccc(C)cc2)c2cc(Br)c(OC(C)=O)cc12`, 81.3%. For `COc1ccc(-c2cc3ccc(F)cc3cn2)cc1`, the activity came out at 58.9%.

On to `O=C(/C=C/c1cccc(F)c1)N1CCc2ccccc21`, for which the activity worked out at 52.8%. In the case of `CC(C)C[C@H]1CNC(=S)N1C[C@H]1CCCN1C[C@H](Cc1ccccc1)N1C[C@H](Cc2ccc(O)cc2)N(CC2CCCCC2)C1=S` it was -1.23%.
